The full data set covers some 7,900 targets. This sample favours those with a hit. About 0.6% of all pairs of compound and target were hits.
Assays:
Assay in all cases: log2 fold change, soluble protein after heating vs DMSO (PISA); higher = thermal stabilisation; K562 cells, 10 uM, 30 min; active = over 0.2 and 3.5 SD of the protein, either way, in both replicates (recomputed)
bafetinib = compound: Cc1ccc(NC(=O)c2ccc(CN3CC[C@H](N(C)C)C3)c(C(F)(F)F)c2)cc1Nc1nccc(-c2cncnc2)n1 [bafetinib]
In short: (§1)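 Quantification of soluble protein used TMTpro 16plex LC-MS/MS, with channel sums equalised. Samples were the supernatant after 21,000xg for 90 min of pooled aliquots from K562 cells (2×10^6 cells/mL) treated with 10 μM compound for 30 min, heated for 3 min over 48°C-58°C, and extracted in PBS with 0.5% NP-40 at 4°C. Values, from duplicates, describe thermal stability against control samples on a log2 fold-change scale.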

nilotinib = compound: Cc1cn(-c2cc(NC(=O)c3ccc(C)c(Nc4nccc(-c5cccnc5)n4)c3)cc(C(F)(F)F)c2)cn1 [nilotinib]
In short: as §1

[1] = compound: Cc1nc(Nc2n[nH]c3c2CN(C(=O)N[C@H](CN(C)C)c2ccccc2)C3(C)C)c2sccc2n1
In short: as §1

dasatinib = compound: Cc1nc(Nc2ncc(C(=O)Nc3c(C)cccc3Cl)s2)cc(N2CCN(CCO)CC2)n1 [dasatinib]
In short: as §1

[2] = compound: Cc1ncc(-c2ccnc(Nc3ccc(S(C)(=O)=O)cc3)n2)n1C(C)C
In short: as §1

[3] = compound: Cn1cc(-c2ccc3nnc(C(F)(F)c4ccc5ncccc5c4)n3n2)cn1
In short: as §1

tipifarnib = compound: Cn1cncc1[C@@](N)(c1ccc(Cl)cc1)c1ccc2c(c1)c(-c1cccc(Cl)c1)cc(=O)n2C [tipifarnib]
In short: as §1

mubritinib = compound: FC(F)(F)c1ccc(/C=C/c2nc(COc3ccc(CCCCn4ccnn4)cc3)co2)cc1 [mubritinib]
In short: as §1

[4] = compound: Cc1cccc(CC(=O)N2CCc3c2ccc(-c2cn(C)c4ncnc(N)c24)c3F)n1
In short: as §1

[5] = compound: Cn1cc(-c2ccc3c(c2)CCN3C(=O)Cc2cccc(C(F)(F)F)c2)c2c(N)ncnc21
In short: as §1

Measured: log2 fold change

ICMT (UniProt O60725)
UniProt O60725, sequence (O60725 whole entry, looked up): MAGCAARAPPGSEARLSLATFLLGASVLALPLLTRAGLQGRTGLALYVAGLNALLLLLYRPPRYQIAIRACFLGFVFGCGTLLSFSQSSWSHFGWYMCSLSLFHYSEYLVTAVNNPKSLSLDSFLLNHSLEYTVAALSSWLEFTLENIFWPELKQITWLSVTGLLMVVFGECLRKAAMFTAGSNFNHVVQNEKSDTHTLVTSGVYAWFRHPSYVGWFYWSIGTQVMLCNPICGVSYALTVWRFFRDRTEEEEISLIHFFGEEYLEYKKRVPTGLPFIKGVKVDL
inactive: bafetinib -0.103 | nilotinib 0.049 | [1] 0.17 | dasatinib 0.065 | [2] -0.003 | [3] 0.113 | tipifarnib 0.107 | mubritinib 0.284

FUNDC1 (UniProt Q8IVP5)
UniProt Q8IVP5, sequence (Q8IVP5 whole entry, looked up): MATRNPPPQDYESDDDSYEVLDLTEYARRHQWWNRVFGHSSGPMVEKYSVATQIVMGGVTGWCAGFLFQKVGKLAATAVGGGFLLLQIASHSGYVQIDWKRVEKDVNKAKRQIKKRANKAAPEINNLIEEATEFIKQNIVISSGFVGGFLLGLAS
inactive: bafetinib -0.169 | tipifarnib 0 | mubritinib 0.066

FCF1 (UniProt Q9Y324)
inactive: [4] 0.042 | dasatinib 0.139 | [3] -0.119 | tipifarnib 0.242 | mubritinib -0.129

GAB2 (UniProt Q9UQC2)
UniProt Q9UQC2, sequence (Q9UQC2 whole entry, looked up): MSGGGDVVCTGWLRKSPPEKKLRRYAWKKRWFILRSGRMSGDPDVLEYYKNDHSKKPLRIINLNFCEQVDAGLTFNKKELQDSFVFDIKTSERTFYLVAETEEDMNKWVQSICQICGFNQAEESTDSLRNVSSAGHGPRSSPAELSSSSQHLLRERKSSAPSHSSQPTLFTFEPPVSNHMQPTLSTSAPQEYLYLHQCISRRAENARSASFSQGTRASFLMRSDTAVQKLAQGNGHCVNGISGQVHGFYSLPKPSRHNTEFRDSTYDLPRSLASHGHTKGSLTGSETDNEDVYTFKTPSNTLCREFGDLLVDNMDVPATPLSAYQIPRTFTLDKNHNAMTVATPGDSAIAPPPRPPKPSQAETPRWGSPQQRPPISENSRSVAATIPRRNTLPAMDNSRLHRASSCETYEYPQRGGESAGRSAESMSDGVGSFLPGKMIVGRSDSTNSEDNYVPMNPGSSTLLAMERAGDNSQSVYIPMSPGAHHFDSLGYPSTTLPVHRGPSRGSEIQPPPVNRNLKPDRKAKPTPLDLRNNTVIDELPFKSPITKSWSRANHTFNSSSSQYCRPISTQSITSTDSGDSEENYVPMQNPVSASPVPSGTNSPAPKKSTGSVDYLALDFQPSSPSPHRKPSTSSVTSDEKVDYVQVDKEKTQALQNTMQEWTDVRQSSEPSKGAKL
inactive: [4] 0 | dasatinib -0.599 | [5] 0.002 | [3] 0 | tipifarnib 0.175 | mubritinib 0.075

HBZ, A0A494C057
inactive: bafetinib -0.015 | nilotinib 0.171 | [1] -0.035 | [2] 0.127 | mubritinib -0.08

GBA2 (UniProt Q9HCG7)
inactive: bafetinib 0.045 | nilotinib -0.057 | [1] -0.061 | dasatinib -0.144 | [2] 0.007 | [5] 0.138 | tipifarnib 0.091 | mubritinib 0.234

IFITM3 (UniProt Q01628)
UniProt Q01628, sequence (Q01628 whole entry, looked up): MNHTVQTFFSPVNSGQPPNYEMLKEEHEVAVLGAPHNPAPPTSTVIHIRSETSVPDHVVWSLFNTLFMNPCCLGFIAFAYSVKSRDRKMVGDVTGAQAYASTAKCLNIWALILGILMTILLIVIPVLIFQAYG
inactive: bafetinib -0.073 | nilotinib 0.07 | [1] -0.2 | dasatinib -0.076 | [2] -0.01 | [5] 0.049 | [3] -0.149 | tipifarnib 0.113 | mubritinib -0.157

IGF2 isoform 3 (UniProt P01344)
UniProt P01344, sequence (P01344 whole entry, looked up): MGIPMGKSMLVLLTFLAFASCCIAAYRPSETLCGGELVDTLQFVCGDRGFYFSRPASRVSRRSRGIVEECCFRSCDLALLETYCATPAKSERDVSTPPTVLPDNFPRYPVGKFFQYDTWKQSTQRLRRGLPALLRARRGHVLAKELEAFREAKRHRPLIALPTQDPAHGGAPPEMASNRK
inactive: dasatinib 0.019

IDH3A isoform 2 (UniProt P50213)
UniProt P50213, sequence (P50213 whole entry, looked up): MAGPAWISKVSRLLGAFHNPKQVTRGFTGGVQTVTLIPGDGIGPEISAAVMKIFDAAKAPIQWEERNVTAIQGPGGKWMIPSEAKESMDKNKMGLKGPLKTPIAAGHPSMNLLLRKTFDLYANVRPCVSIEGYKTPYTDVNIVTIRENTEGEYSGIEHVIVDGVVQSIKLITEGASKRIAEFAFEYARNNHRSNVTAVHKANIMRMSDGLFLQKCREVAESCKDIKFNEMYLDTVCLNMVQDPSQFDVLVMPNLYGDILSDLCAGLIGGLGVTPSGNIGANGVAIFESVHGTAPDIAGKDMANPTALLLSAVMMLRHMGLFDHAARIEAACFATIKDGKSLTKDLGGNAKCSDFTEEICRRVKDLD
inactive: bafetinib 0.004 | nilotinib 0 | [1] 0.001 | [2] -0.057 | [5] 0.128

FCHO1 (UniProt O14526)
UniProt O14526, sequence (O14526 whole entry, looked up): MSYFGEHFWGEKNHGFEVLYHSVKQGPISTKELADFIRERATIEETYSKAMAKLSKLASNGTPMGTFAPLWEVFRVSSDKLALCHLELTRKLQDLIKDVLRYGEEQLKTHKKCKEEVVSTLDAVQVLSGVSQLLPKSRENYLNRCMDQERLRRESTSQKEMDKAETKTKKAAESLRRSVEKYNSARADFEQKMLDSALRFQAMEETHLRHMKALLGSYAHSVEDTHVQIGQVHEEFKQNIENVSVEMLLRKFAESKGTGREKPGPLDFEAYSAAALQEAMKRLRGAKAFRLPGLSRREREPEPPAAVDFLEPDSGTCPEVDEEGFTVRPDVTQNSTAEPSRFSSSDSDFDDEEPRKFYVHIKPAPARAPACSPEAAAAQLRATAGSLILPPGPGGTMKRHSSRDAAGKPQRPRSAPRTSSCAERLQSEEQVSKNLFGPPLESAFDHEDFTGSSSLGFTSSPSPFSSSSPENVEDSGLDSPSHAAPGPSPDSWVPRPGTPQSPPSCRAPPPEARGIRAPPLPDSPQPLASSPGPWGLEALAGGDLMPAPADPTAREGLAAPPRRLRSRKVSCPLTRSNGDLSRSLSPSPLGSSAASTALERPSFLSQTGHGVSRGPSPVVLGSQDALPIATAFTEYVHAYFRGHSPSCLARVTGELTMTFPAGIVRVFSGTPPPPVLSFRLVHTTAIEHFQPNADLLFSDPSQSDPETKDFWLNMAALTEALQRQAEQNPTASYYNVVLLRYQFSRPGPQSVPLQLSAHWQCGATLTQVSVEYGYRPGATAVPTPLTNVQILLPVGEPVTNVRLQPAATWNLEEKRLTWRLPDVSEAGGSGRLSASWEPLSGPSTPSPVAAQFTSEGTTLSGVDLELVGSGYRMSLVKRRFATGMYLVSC
inactive: nilotinib -0.118 | [1] -0.067 | dasatinib -0.275 | [2] -0.127 | [5] 0.079 | [3] 0.033 | tipifarnib -0.119 | mubritinib -0.003

GBE1 (UniProt Q04446)
UniProt Q04446, sequence (Q04446 whole entry, looked up): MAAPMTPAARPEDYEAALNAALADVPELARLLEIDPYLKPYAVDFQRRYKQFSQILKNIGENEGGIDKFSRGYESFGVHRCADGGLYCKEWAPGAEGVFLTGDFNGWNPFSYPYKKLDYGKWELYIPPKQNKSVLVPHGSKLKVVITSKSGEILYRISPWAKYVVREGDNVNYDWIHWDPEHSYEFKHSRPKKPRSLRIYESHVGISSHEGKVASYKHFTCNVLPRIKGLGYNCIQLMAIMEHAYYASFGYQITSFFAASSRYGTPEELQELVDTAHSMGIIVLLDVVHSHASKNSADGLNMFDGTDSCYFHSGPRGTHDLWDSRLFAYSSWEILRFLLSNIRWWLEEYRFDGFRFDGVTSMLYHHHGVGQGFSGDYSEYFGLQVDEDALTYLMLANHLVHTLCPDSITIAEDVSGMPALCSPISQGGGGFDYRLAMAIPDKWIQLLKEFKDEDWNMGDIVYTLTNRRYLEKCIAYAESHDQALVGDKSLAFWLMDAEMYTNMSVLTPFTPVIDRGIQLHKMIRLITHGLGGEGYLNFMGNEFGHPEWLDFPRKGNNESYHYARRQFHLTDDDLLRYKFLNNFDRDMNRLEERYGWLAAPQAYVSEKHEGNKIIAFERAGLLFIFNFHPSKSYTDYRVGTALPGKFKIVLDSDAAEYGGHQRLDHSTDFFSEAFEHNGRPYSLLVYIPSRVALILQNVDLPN
inactive: bafetinib 0.067 | dasatinib -0.275 | [5] -0.004 | [3] 0.059 | tipifarnib -0.608 | mubritinib 0.181

GPS2 (UniProt Q13227)
UniProt Q13227, sequence (Q13227 whole entry, looked up): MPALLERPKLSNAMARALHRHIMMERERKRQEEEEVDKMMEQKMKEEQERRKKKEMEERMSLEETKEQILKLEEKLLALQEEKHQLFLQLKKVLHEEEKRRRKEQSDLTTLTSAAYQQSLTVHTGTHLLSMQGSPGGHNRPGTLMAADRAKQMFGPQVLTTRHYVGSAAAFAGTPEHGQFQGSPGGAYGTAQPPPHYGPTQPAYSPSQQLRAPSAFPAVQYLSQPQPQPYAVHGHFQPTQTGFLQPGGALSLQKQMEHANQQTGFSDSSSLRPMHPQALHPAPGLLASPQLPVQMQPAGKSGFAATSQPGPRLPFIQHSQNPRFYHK
inactive: bafetinib -0.157 | nilotinib 0 | [1] -0.045 | [2] -0.074 | [3] 0.02 | tipifarnib -0.033 | mubritinib -0.059

FMR1 (UniProt Q06787)
inactive: [4] -0.146 | [5] -0.224 | [3] -0.028 | tipifarnib -0.129 | mubritinib -0.175

HSPA2 (UniProt P54652)
UniProt P54652, sequence (P54652 whole entry, looked up): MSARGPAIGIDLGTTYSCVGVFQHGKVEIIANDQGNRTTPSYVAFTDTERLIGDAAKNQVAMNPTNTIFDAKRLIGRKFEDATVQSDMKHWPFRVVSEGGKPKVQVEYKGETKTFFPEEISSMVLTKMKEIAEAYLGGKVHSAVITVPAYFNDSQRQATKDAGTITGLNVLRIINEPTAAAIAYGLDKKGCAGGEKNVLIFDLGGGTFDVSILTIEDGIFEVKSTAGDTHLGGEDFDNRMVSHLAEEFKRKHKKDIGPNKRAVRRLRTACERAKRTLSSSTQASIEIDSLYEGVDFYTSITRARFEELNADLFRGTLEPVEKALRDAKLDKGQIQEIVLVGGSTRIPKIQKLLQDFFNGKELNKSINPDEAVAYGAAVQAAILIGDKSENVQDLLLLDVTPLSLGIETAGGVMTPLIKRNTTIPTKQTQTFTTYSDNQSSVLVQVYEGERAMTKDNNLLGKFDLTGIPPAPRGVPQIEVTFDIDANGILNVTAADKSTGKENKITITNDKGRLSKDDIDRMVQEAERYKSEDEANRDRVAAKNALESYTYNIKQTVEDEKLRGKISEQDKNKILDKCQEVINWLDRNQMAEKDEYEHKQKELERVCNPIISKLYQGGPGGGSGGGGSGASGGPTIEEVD
inactive: bafetinib -0.08 | nilotinib 0.024 | [1] 0.031 | [2] -0.013 | [3] 0.003 | mubritinib -0.067

H3-3A (UniProt P84243)
inactive: bafetinib -0.046 | nilotinib -0.038 | [1] -0.123 | dasatinib -0.133 | [2] -0.067 | [5] 0.08 | tipifarnib -0.261 | mubritinib 0.236

HSPA8 (UniProt E9PN89)
inactive: bafetinib -0.04 | [4] -0.338 | nilotinib -0.12 | [1] 0.041 | [2] -0.123 | [5] -0.063 | tipifarnib 0.122 | mubritinib 0.004

GGA2 (UniProt Q9UJY4)
UniProt Q9UJY4, sequence (Q9UJY4 whole entry, looked up): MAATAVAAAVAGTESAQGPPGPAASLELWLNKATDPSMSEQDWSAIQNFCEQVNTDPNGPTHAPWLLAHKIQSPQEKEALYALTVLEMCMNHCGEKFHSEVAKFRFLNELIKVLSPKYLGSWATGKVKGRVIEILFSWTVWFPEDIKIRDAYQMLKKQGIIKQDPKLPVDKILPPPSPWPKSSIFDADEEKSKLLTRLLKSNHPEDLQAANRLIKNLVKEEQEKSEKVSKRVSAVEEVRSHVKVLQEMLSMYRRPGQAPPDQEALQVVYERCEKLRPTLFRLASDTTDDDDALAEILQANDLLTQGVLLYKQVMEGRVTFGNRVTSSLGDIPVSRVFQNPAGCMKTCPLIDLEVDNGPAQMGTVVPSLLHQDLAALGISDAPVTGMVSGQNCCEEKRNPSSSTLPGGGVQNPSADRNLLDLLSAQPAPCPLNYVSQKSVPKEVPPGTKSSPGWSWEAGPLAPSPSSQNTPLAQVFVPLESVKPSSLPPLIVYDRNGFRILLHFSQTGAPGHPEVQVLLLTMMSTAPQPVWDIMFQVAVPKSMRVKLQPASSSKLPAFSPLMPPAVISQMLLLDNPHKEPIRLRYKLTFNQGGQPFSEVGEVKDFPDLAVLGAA
inactive: bafetinib 0.024 | nilotinib -0.031 | [1] 0.065 | dasatinib 0.075 | [2] -0.013 | [5] 0.024 | [3] 0.034 | tipifarnib -0.003 | mubritinib 0.014

FAT2 (UniProt Q9NYQ8)
inactive: bafetinib 0.076 | [4] -0.005 | dasatinib 0.006 | [5] 0.167 | [3] 0.002 | tipifarnib 0.008 | mubritinib 0.354

GREB1 (UniProt Q4ZG55)
inactive: [5] 0.046
